Test results reported in PubChem BioAssay (NCI).
The panel holds about 83,000 compounds, 20% with a hit somewhere; the sample as a whole holds those more often.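 Growth was measured after 48 h exposure to one concentration of compound in 96-well plates. Values under 10 count as active.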 Values without a mark were called inactive. Calls of active or inactive are those of the source.

Assays:
Experiment in all cases: NCI-60 one-dose screen, 48 h (100 = growth as untreated, 0 = no growth, -100 = all killed)
SK-MEL-2 melanoma = conditions: 10 µM unless noted
EKVX NSCLC = conditions: 10 µM unless noted
SN12C renal = conditions: 10 µM unless noted
UO-31 renal = conditions: 10 µM unless noted
TK-10 renal = conditions: 10 µM unless noted
ACHN renal = conditions: 10 µM unless noted
CAKI-1 renal = conditions: 10 µM
A498 renal = conditions: 10 µM unless noted
CCRF-CEM leukemia = conditions: 10 µM unless noted
MOLT-4 leukemia = conditions: 10 µM unless noted
SR leukemia = conditions: 10 µM unless noted
RPMI-8226 leukemia = conditions: 10 µM unless noted
OVCAR-8 ovarian = conditions: 10 µM unless noted
OVCAR-5 ovarian = conditions: 10 µM unless noted
OVCAR-4 ovarian = conditions: 10 µM unless noted
SK-OV-3 ovarian = conditions: 10 µM unless noted
IGROV1 ovarian = conditions: 10 µM unless noted
OVCAR-3 ovarian = conditions: 10 µM unless noted
HS 578T breast = conditions: 10 µM unless noted
NCI/ADR-RES ovarian = conditions: 10 µM unless noted

| SMILES | growth (SK-MEL-2 melanoma) | growth (EKVX NSCLC) | growth (SN12C renal) | growth (UO-31 renal) | growth (TK-10 renal) | growth (ACHN renal) | growth (CAKI-1 renal) | growth (A498 renal) | growth (CCRF-CEM leukemia) | growth (MOLT-4 leukemia) | growth (SR leukemia) | growth (RPMI-8226 leukemia) | growth (OVCAR-8 ovarian) | growth (OVCAR-5 ovarian) | growth (OVCAR-4 ovarian) | growth (SK-OV-3 ovarian) | growth (IGROV1 ovarian) | growth (OVCAR-3 ovarian) | growth (HS 578T breast) | growth (NCI/ADR-RES ovarian) |
| --- | --- | --- | --- | --- | --- | --- | --- | --- | --- | --- | --- | --- | --- | --- | --- | --- | --- | --- | --- | --- |
| O=C1C[C@@H](c2ccccc2)Oc2c(Cc3ccccc3O)c(O)c(Cc3cc(Cc4cc(Cc5ccccc5O)ccc4O)ccc3O)c(O)c21 | 110% | 93.2% | 100% | 66.6% | 147% | 94.4% | 75.5% | 98.3% | 91.5% | 76.3% | 99.5% | 88% | 97.2% | 107% | 99.6% | 103% | 82.6% | 96.4% | 85.4% | 106% |
| O=C(/C=C1\C=CN(CCCCF)c2ccccc21)n1ccc2ccccc21 | 103% | 90.7% | 94.6% | 74.2% | 117% | 97.6% | 87.5% | 135% | 96.4% | 105% | 107% | 102% | 106% | 99.2% | 85.4% | 95.9% | 74.9% | 126% | 119% | 108% |
| COc1ccc(N)cc1C(=O)Nc1cccc(-c2cc(=O)c3c(OC)c(OC)c(OC)cc3o2)c1 | 89.1% | 84.8% | 49.7% | 29.4% | 81.5% | 52.3% | 43.1% | 63.1% | 34% | 48.2% | 40.9% | 35.4% | 56.4% | 94.8% | 81.5% | 119% | 51.3% | 65.5% | 58.3% | 60.7% |
| Oc1ccc(CSc2nnc(-c3ccc(Oc4ccccc4)cc3)o2)c2cccnc12 | 39.9% | 23.6% | 23.8% | 2.75% (active) | 34.8% | -2.93% (active) | 60.3% | 78.9% | 16% | 26.9% | 32.2% | 23.5% | 24.2% | 48.3% | -36.5% (active) | 22% | 26.1% | -28.7% (active) | 10.4% | 12.6% |
| COc1cc(/C=N/n2cnc3oc(-c4ccccc4)cc3c2=N)cc(CN2CCOCC2)c1O | 104% | 89.9% | 72.4% | 74% | 102% | 28% | 43.7% | 53.8% | 26.2% | 52.9% | 32% | 27.5% | 60.4% | 84.2% | 72.6% | 68.4% | 21.7% | 108% | 14.8% | 72.5% |
| O=C(O)c1ccc(-n2cc(CNc3ccc(Cl)cc3)c(-c3ccc(F)cc3)n2)cc1 | 99.1% | 81.1% | 99% | 80.5% | 119% | 78.9% | 83.8% | 88.6% | 91.8% | 85.4% | 121% | 80.2% | 92.4% | 106% | 101% | 110% | 102% | 105% | 100% | 102% |
| O=C(/C=C1\C=CN(CCCCCCF)c2ccccc21)n1ccc2ccccc21 | 111% | 79% | 90.5% | 71.5% | 115% | 97.4% | 86.5% | 96.3% | 96.1% | 106% | 85.8% | 74.7% | 101% | 99.3% | 81.9% | 98.8% | 67.6% | 100% | 96.7% | 105% |
| O=S(=O)(NCCCNc1nccc(-n2cnc3ccccc32)n1)c1ccc(F)cc1 | 85.8% | 61.2% | 89% | 59.3% | 91.9% | 81.1% | 71% | 70.6% | 49.1% | 33.2% | 36.8% | 57.7% | 62.5% | 98.6% | 44.2% | 85.1% | 91.8% | 86.7% | 82.4% | 64.3% |
| Cc1ccc(-n2cc(/C=C/C(=O)c3ccc(S(C)(=O)=O)cc3)c(-c3ccc(S(C)(=O)=O)cc3)n2)cc1 | 107% | 93.2% | 89.7% | 85.5% | 127% | 93.3% | 89.2% | 84.6% | 77.5% | 71.9% | 44% | 92.3% | 97.5% | 98.3% | 109% | 105% | 69.2% | 75.9% | 103% | 64% |
| N=c1c2cc(-c3ccccc3)oc2ncn1/N=C/c1ccccc1 | 97.2% | 86.5% | 86.1% | 85.6% | 80.3% | 75.1% | 67.5% | 77.8% | 64% | 65.3% | 16.4% | 99.1% | 96.9% | 83.5% | 93.2% | 96.5% | 63% | 59.2% | 91.3% | 60.3% |
| O=C1[C@H]2Cc3c([nH]c4ccccc34)[C@@H](c3ccc(Cl)cc3)N2C(=O)CN1C1CCN(Cc2c(Cl)cccc2Cl)CC1 | 102% | 78.6% | 81.3% | 2.51% (active) | 107% | -33.8% (active) | 54.6% | 111% | 65.8% | 97.3% | 29.8% | 88.4% | 89.2% | 98.1% | 87.1% | 108% | -44.1% (active) | 100% | 88.2% | 81.5% |
| NS(=O)(=O)c1ccc(-n2cc(CC=O)nn2)cc1 | 109% | 99.2% | 106% | 87.7% | 98.5% | 107% | 92.2% | 96% | 110% | 103% | 101% | 109% | 106% | 104% | 101% | 112% | 102% | 109% | 104% | 104% |
| Cn1ccnc1C(=O)/C=C/c1ccc(C(=O)Nc2ccc(NC(=O)CCNC(=O)c3csc(Br)n3)cc2)cc1 | 109% | 69.9% | 40.2% | 46.6% | 89.7% | 61.8% | 29.3% | 100% | 12.9% | 70.3% | 12.5% | 14.5% | 63.9% | 78.8% | 64.1% | 100% | 41.7% | 15.5% | 95.5% | 60.9% |
| CNC(=O)c1cc(N2CCc3cc(NC(=O)Nc4ccc(Cl)c(Cl)c4)ccc32)ccn1 | 84.3% | 85.3% | 86.1% | 89.1% | 99.3% | 80.1% | 82.2% | 89.1% | 86.5% | 67.7% | 64.4% | 57.1% | 90% | 96.8% | 86.4% | 88.8% | 94% | 105% | 62% | 93% |
| O=C1[C@H]2Cc3c([nH]c4ccccc34)[C@H](c3ccc(Cl)cc3)N2C(=O)CN1C1CCN(Cc2c(Cl)cccc2Cl)CC1 | 106% | 74.5% | 59.9% | 48.4% | 101% | 72.9% | 41.9% | 101% | 53.4% | 44% | 22.2% | 50.3% | 84.5% | 89.2% | 69.9% | 98.5% | 39% | 76.8% | 75.6% | 77.6% |
